{
  "source": "PubChem BioAssay (NCI)",
  "note": "Compounds without any hit were thinned out: in the full panel of roughly 83,000, 20% have a hit.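 In brief: 96-well plates, 48 h treatment, single concentration, percent growth endpoint.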 Values without a mark were called inactive. The source made the active and inactive calls. Rule for the calls: active = growth percent below 10; inactive = the rest.",
  "data": [
    {"system": "HS 578T breast", "experiment": "NCI-60 one-dose screen, 48 h (100 = growth as untreated, 0 = no growth, -100 = all killed)", "settings": "10 µM unless noted", "values": [
      {"smiles": "COc1ccc([C@H]2[C@H](O)C(=O)N2c2cc(OC)c(OC)c(OC)c2)cc1Cl", "growth": "13.6%"},
      {"smiles": "COc1cc2c3c(n(CCCNCC4CC4)c(=O)c2cc1OC)-c1cc2c(cc1C3=O)OCO2", "growth": "95.3%"},
      {"smiles": "O=C(Cn1cc(CN2C(=O)c3ccc([N+](=O)[O-])cc3C2=O)nn1)Nc1ccccc1Br", "growth": "110%"},
      {"smiles": "COc1ccc(NC(=O)Cn2cc(CN3C(=O)c4ccc([N+](=O)[O-])cc4C3=O)nn2)cc1", "growth": "106%"},
      {"smiles": "COc1cc2c3c(n(CCCNC4CCCC4)c(=O)c2cc1OC)-c1cc2c(cc1C3=O)OCO2", "growth": "93.3%"},
      {"smiles": "CS(=O)c1nccc(-c2c(-c3ccc(F)c(OCCc4ccccc4)c3)nc3sccn23)n1", "note": "(stereo not drawn)", "growth": "99.8%"},
      {"smiles": "COc1cc2c3c(n(CCCNC4CCC4)c(=O)c2cc1OC)-c1cc2c(cc1C3=O)OCO2", "growth": "84.1%"},
      {"smiles": "O=S(=O)(Nc1ccc(-n2cnc3cc(-c4ccc(O)cc4)ccc32)cc1)C1CC1", "growth": "95%"},
      {"smiles": "N#Cc1ccc(S(=O)(=O)Nc2ccc(-c3cnc(N)[nH]3)cc2)cc1", "growth": "98.3%"},
      {"smiles": "Cn1cc(-c2nn3cc(-c4cccnc4)nc3s2)c2cc(F)ccc21", "growth": "84.6%"},
      {"smiles": "COc1ccc2oc3c4[nH]c5ccccc5c4c4c(c3c2c1)C(=O)N(O)C4=O", "growth": "89.9%"},
      {"smiles": "COc1ccc(/C(C)=C(\\c2ccc(Cl)cc2)c2ccc(OCCN)cc2)cc1", "growth": "89%"},
      {"smiles": "COc1ccc2c(c1)c(-c1nn3c(=O)cc(-c4ccccc4)nc3s1)cn2C", "growth": "27%"},
      {"smiles": "Cc1ccccc1/C=C/c1nn2c(-c3ccoc3C)nnc2s1", "growth": "111%"},
      {"smiles": "Cn1cc(-c2nn3cc(-c4cccnc4)nc3s2)c2ccccc21", "growth": "31.3%"},
      {"smiles": "COc1ccc(-c2cc(-c3cccc4ccccc34)n3c(n2)nc2ccccc23)cc1OC", "growth": "46.3%"},
      {"smiles": "Cn1c2ccc(Br)cc2c2c3c(c4c5cc(F)ccc5oc4c21)C(=O)N(O)C3=O", "growth": "92.8%"},
      {"smiles": "O=C(Cn1cc(CN2C(=O)c3ccc([N+](=O)[O-])cc3C2=O)nn1)Nc1ccc(F)cc1Cl", "growth": "111%"},
      {"smiles": "O=C1c2c(c3c4ccc(Br)cc4oc3c3[nH]c4ccccc4c23)C(=O)N1CCO", "growth": "88.5%"},
      {"smiles": "CCOC(=O)CC(=O)CSC1=NC2C(NN1)N(C)C(=O)N2C", "note": "(stereo not drawn)", "growth": "94.4%"},
      {"smiles": "Cn1c2ccccc2c2c3c(c4c5ccc(Br)cc5oc4c21)C(=O)N(O)C3=O", "growth": "102%"},
      {"smiles": "CCNCCCn1c2c(c3cc(OC)c(OC)cc3c1=O)C(=O)c1cc(OC)cnc1-2", "growth": "80.2%"},
      {"smiles": "C=CCn1c(SCC(=O)Nc2cccc(C(=O)/C=C/c3cccc([N+](=O)[O-])c3)c2)nc2ccccc2c1=O", "growth": "91.9%"},
      {"smiles": "COc1ccc2c(c1)oc1c3[nH]c4ccccc4c3c3c(c21)C(=O)N(O)C3=O", "growth": "77.9%"},
      {"smiles": "COc1cc2c3c(n(CCCN4CCC[C@H]4C(N)=O)c(=O)c2cc1OC)-c1cc2c(cc1C3=O)OCO2", "growth": "70.9%"},
      {"smiles": "C=CCn1c(SCC(=O)Nc2cccc(C(=O)/C=C/c3ccc(Br)cc3)c2)nc2ccccc2c1=O", "growth": "83.3%"},
      {"smiles": "CS(=O)(=O)c1ccc2c(c1)c1c(n2C(=O)c2ccc(Cl)cc2)CCCC1", "growth": "-0.806% (active)"},
      {"smiles": "COc1ccc([C@H]2[C@H](O)C(=O)N2c2cc(OC)c(OC)c(OC)c2)cc1O", "growth": "5.02% (active)"},
      {"smiles": "Cc1occc1-c1nc2s/c(=C\\c3cn(-c4ccccc4)nc3-c3ccccc3)c(=O)n2n1", "growth": "105%"},
      {"smiles": "COc1cc2c3c(n(CCCNC4CCCCC4)c(=O)c2cc1OC)-c1cc2c(cc1C3=O)OCO2", "growth": "90.5%"},
      {"smiles": "COc1ccc(-c2no[n+]([O-])c2Nc2ccccc2Br)cc1", "growth": "88.9%"},
      {"smiles": "C/C(Cc1ccc(Cl)cc1)=C(/c1ccccc1)c1ccc(OCCN)cc1", "growth": "97.1%"},
      {"smiles": "COc1cnc2c(c1)C(=O)c1c-2n(CCCNCC2CC2)c(=O)c2cc(F)ccc12", "growth": "26.1%"},
      {"smiles": "COc1cnc2c(c1)C(=O)c1c-2n(CCCn2ccnc2)c(=O)c2cc(OC)c(OC)cc12", "growth": "57.1%"},
      {"smiles": "C=CCn1c(SCC(=O)Nc2cccc(C(=O)/C=C/c3ccccc3)c2)nc2ccccc2c1=O", "growth": "99.2%"},
      {"smiles": "COc1cc2c3c(n(CCCN4CCCC4)c(=O)c2cc1OC)-c1cc2c(cc1C3=O)OCO2", "growth": "88.6%"},
      {"smiles": "N#C/C(=C\\c1ccc(-c2ccc(F)cc2)o1)C(=O)Nc1ncc(Cc2ccc(Cl)cc2Cl)s1", "growth": "10.7%"},
      {"smiles": "Cc1ccc(-c2nnc3sc(C4=Cc5ccccc5OC=C4)nn23)cc1", "growth": "112%"}
    ]},
    {"system": "NCI/ADR-RES ovarian", "experiment": "NCI-60 one-dose screen, 48 h (100 = growth as untreated, 0 = no growth, -100 = all killed)", "settings": "10 µM unless noted", "values": [
      {"smiles": "O=C(Cn1cc(CN2C(=O)c3ccc([N+](=O)[O-])cc3C2=O)nn1)Nc1ccccc1Br", "growth": "99.3%"},
      {"smiles": "COc1ccc(NC(=O)Cn2cc(CN3C(=O)c4ccc([N+](=O)[O-])cc4C3=O)nn2)cc1", "growth": "100%"},
      {"smiles": "COc1cc2c3c(n(CCCNC4CCCC4)c(=O)c2cc1OC)-c1cc2c(cc1C3=O)OCO2", "growth": "51.9%"},
      {"smiles": "CS(=O)c1nccc(-c2c(-c3ccc(F)c(OCCc4ccccc4)c3)nc3sccn23)n1", "note": "(stereo not drawn)", "growth": "108%"},
      {"smiles": "COc1cc2c3c(n(CCCNC4CCC4)c(=O)c2cc1OC)-c1cc2c(cc1C3=O)OCO2", "growth": "-32.4% (active)"},
      {"smiles": "O=S(=O)(Nc1ccc(-n2cnc3cc(-c4ccc(O)cc4)ccc32)cc1)C1CC1", "growth": "94.2%"},
      {"smiles": "N#Cc1ccc(S(=O)(=O)Nc2ccc(-c3cnc(N)[nH]3)cc2)cc1", "growth": "102%"},
      {"smiles": "Cn1cc(-c2nn3cc(-c4cccnc4)nc3s2)c2cc(F)ccc21", "growth": "75.7%"},
      {"smiles": "COc1ccc2oc3c4[nH]c5ccccc5c4c4c(c3c2c1)C(=O)N(O)C4=O", "growth": "101%"},
      {"smiles": "COc1ccc(/C(C)=C(\\c2ccc(Cl)cc2)c2ccc(OCCN)cc2)cc1", "growth": "89.1%"},
      {"smiles": "Cc1ccccc1/C=C/c1nn2c(-c3ccoc3C)nnc2s1", "growth": "93.7%"},
      {"smiles": "Cn1cc(-c2nn3cc(-c4cccnc4)nc3s2)c2ccccc21", "growth": "18.9%"},
      {"smiles": "COc1ccc(-c2cc(-c3cccc4ccccc34)n3c(n2)nc2ccccc23)cc1OC", "growth": "47.4%"},
      {"smiles": "Cn1c2ccc(Br)cc2c2c3c(c4c5cc(F)ccc5oc4c21)C(=O)N(O)C3=O", "growth": "75.5%"},
      {"smiles": "O=C(Cn1cc(CN2C(=O)c3ccc([N+](=O)[O-])cc3C2=O)nn1)Nc1ccc(F)cc1Cl", "growth": "98.3%"},
      {"smiles": "O=C1c2c(c3c4ccc(Br)cc4oc3c3[nH]c4ccccc4c23)C(=O)N1CCO", "growth": "44.7%"},
      {"smiles": "CCOC(=O)CC(=O)CSC1=NC2C(NN1)N(C)C(=O)N2C", "note": "(stereo not drawn)", "growth": "80.1%"},
      {"smiles": "Cn1c2ccccc2c2c3c(c4c5ccc(Br)cc5oc4c21)C(=O)N(O)C3=O", "growth": "92.5%"},
      {"smiles": "CCNCCCn1c2c(c3cc(OC)c(OC)cc3c1=O)C(=O)c1cc(OC)cnc1-2", "growth": "26.9%"},
      {"smiles": "C=CCn1c(SCC(=O)Nc2cccc(C(=O)/C=C/c3cccc([N+](=O)[O-])c3)c2)nc2ccccc2c1=O", "growth": "95.7%"},
      {"smiles": "COc1ccc2c(c1)oc1c3[nH]c4ccccc4c3c3c(c21)C(=O)N(O)C3=O", "growth": "59.6%"},
      {"smiles": "COc1cc2c3c(n(CCCN4CCC[C@H]4C(N)=O)c(=O)c2cc1OC)-c1cc2c(cc1C3=O)OCO2", "growth": "9.81% (active)"},
      {"smiles": "C=CCn1c(SCC(=O)Nc2cccc(C(=O)/C=C/c3ccc(Br)cc3)c2)nc2ccccc2c1=O", "growth": "91.5%"},
      {"smiles": "CS(=O)(=O)c1ccc2c(c1)c1c(n2C(=O)c2ccc(Cl)cc2)CCCC1", "growth": "25.7%"},
      {"smiles": "COc1ccc([C@H]2[C@H](O)C(=O)N2c2cc(OC)c(OC)c(OC)c2)cc1O", "growth": "18.6%"},
      {"smiles": "Cc1occc1-c1nc2s/c(=C\\c3cn(-c4ccccc4)nc3-c3ccccc3)c(=O)n2n1", "growth": "97.9%"},
      {"smiles": "COc1cc2c3c(n(CCCNC4CCCCC4)c(=O)c2cc1OC)-c1cc2c(cc1C3=O)OCO2", "growth": "-22.9% (active)"},
      {"smiles": "COc1ccc(-c2no[n+]([O-])c2Nc2ccccc2Br)cc1", "growth": "94.9%"},
      {"smiles": "C/C(Cc1ccc(Cl)cc1)=C(/c1ccccc1)c1ccc(OCCN)cc1", "growth": "94.8%"},
      {"smiles": "COc1cnc2c(c1)C(=O)c1c-2n(CCCNCC2CC2)c(=O)c2cc(F)ccc12", "growth": "5.01% (active)"},
      {"smiles": "COc1cnc2c(c1)C(=O)c1c-2n(CCCn2ccnc2)c(=O)c2cc(OC)c(OC)cc12", "growth": "1.35% (active)"},
      {"smiles": "C=CCn1c(SCC(=O)Nc2cccc(C(=O)/C=C/c3ccccc3)c2)nc2ccccc2c1=O", "growth": "87.1%"},
      {"smiles": "COc1cc2c3c(n(CCCN4CCCC4)c(=O)c2cc1OC)-c1cc2c(cc1C3=O)OCO2", "growth": "-39.6% (active)"},
      {"smiles": "N#C/C(=C\\c1ccc(-c2ccc(F)cc2)o1)C(=O)Nc1ncc(Cc2ccc(Cl)cc2Cl)s1", "growth": "6.32% (active)"},
      {"smiles": "Cc1ccc(-c2nnc3sc(C4=Cc5ccccc5OC=C4)nn23)cc1", "growth": "98.2%"}
    ]}
  ]
}
